# Compound activity as filed in PubChem.
# TGFb SMAD3 inh – blocks TGF-b signaling | HepG2 CAGA-GFP TGF-b/SMAD3 reporter, GFP fluorescence, 18 h; TGF-beta stimulated, 500 pg/mL final | Potency, µM (highest dose often 46.1 µM), without a hit: at the highest dose activity, negative = inhibition, usual class: inhibitors | 410,000 tested, 1.2% active; further: potency means the concentration at half of the fitted maximal effect; on the % scale 0 is the no-effect control and ±100 the full control effect; nearly all actives have a fitted effect of over 65% in size
#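 First, reporter cells (HEPG2 CAGA-GFP) rested 2 h at 37 degrees C. Next, compounds were pinned in and TGF-beta added to 500 pg/mL final. After 18 h, GFP was imaged per cell and summed per well.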
# HepG2 viability – kills HepG2 cells in TGF-b inhibitor counter-screen; Potency, µM (series often up to 46.1 µM), inactives show at the highest dose activity change, negative = cytotoxicity, hits mostly cytotoxic; HepG2 CAGA-GFP viability, ATP luminescence, 18 h; 410,000 tested, 0.76% active; further: potency means the concentration at half of the fitted maximal effect
#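 CellTiter-Glo luminescence gave cytotoxicity after 18 hours at 37 degrees C. The cells were HepG2 CAGA-GFP in 1% FBS DMEM, stimulated with 500 pg/mL TGF-beta after compound addition. %Activity was normalised to no-cell wells (complete cell-killing) and DMSO (no toxicity), and curves were fitted and classified.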
# D3 ag – D3 dopamine receptor (human) agonism; D3R DiscoveRx beta-arrestin cells, luminescence, 90 min; max activation, %; 410,000 tested, 0.58% active; in the data active means max activation above about 30%; further: 0% is about no effect
# Target sequence (P35462 whole entry, looked up): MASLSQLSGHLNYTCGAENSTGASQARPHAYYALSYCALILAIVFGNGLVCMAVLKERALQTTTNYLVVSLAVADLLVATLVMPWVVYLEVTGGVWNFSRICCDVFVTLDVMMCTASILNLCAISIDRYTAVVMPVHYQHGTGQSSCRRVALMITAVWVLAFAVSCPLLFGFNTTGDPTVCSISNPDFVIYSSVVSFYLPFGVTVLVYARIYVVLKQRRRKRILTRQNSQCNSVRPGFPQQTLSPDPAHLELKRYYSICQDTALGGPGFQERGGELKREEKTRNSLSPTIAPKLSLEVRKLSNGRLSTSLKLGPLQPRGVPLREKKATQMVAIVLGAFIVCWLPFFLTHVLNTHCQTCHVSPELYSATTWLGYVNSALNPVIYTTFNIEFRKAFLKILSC
#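 Agonist mode: compounds and dopamine controls were applied to plated cells for 90 min at 37 degrees C after an overnight attachment at 1500 cells/well. Luminescent read-out followed 30 - 60 minutes at room temperature with DiscoveRx detection reagent.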
# ATXN2 expr inh – reduces ATXN2 reporter expression in HEK-293 cells. 360,000 tested, 0.72% active. AID 1745845. Potency, µM (titrated, usually from 57 µM), for inactives: at the highest dose activity change, negative = inhibition, usual class: inhibitors. HEK-293 ATXN2-luciferase reporter, luminescence, 24 h; further: potency means the concentration at half of the fitted maximal effect; on the % scale 0 is the no-effect control and ±100 the full control effect; nearly all actives have a fitted effect of over 55% in size
#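 qHTS (up to 57 uM final) was run with 24 h compound exposure of reporter cells at 37 °C. Each well was multiplexed: SteadyGlo luminescence measured ATXN2-luciferase expression after a fluorogenic Gly-Phe-AFC viability readout (25 uM final).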
# S2 tox – viability counter-screen for ATXN expression inhibitors; S2 cells (HEK-293 line with an ATXN2-luciferase reporter) viability, CellTiter-Fluor protease fluorescence, 24 h; Potency, µM (highest dose often 56.7 µM), actives largely listed as cytotoxic; 400,000 tested, 0.49% active; AID 651635; further: potency means the concentration at half of the fitted maximal effect; nearly all actives have a fitted effect of over 40% in size
# DRD3 antagonist – D3 dopamine receptor (human) antagonism; P35462; D3R cells, DiscoveRx beta-arrestin luminescence, antagonist mode; active compounds read low; AID 652054; max response, negative = inhibition, %; 360,000 tested, 2.5% active; in the data active means max response below about -50%; inconclusive means no clear call, values can overlap the other calls; further: on the % scale 0 is the no-effect control and ±100 the full control effect
#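 Cells expressing the human receptor were seeded at 1500 cells/well, incubated overnight at 37 degrees C in 5% CO2, then exposed to library compounds with dopamine controls for 90 minutes at 37 degrees C before luminescent detection.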
# An asterisk follows results filed as active; i = inactive; ? = inconclusive; · = no result shown; ! = a repeat was not active; [ ] = remark or other dose. A selection: hits, their analogues and other compounds. The true share with any hit is near 4.7%. Unless noted, the call rests on the fitted dose curve; in most records, active means well fitted curve in the direction sought with a large enough effect; inconclusive means small, poorly fitted or top-dose-only effect, or another doubt; inactive means no such curve, though single readings can be large; an effect the other way counts as inactive or inconclusive.
SMILES,TGFb SMAD3 inh,HepG2 viability,D3 ag,ATXN2 expr inh,S2 tox,DRD3 antagonist
CCCS(=O)(=O)N1CCN(C(=O)COc2ccc(-c3ccccc3)cc2)CC1,10%,-13%,1,-10%,i,2
CCC1Oc2ccc(C)cc2N(CC(=O)NCCCN2CCN(Cc3ccccc3)CC2)C1=O (stereo unspecified),?,-34%,-30,-11%,i,-75*
Cc1cccc(N2CCN(Cc3nc(-c4ccc(F)cc4F)oc3C)CC2)n1,-23%,-28%,-16,-25%[2.22 µM],?,-86*
O=[N+]([O-])c1ccc(Nc2ccccc2-c2ccccc2)c2nonc12,·,·,·,-29%,·,·
O=C(Nc1cc(S(=O)(=O)N2CCOCC2)ccc1O)c1ccc(S(=O)(=O)N2CCCCC2)cc1,-4%,-7%,0,·,?,-2
COc1ccc(C=C2CS(=O)(=O)CC(=Cc3ccc(OC)cc3)C2=O)cc1,5µM*,-82%,-8,·,?,-64*
CC1=C(C(=O)OC2CCCC2)C(c2c(F)cccc2Cl)CC(=O)N1 (stereo unspecified),?,-2%,-9,?,i,·
CC(C)C[C@H](NC(=O)CNC(=O)c1cc(Cl)ccc1Cl)B1OC(=O)CC(CC(=O)O)(C(=O)O)O1 (stereo partly specified),·,·,·,0.22µM*,·,·
COC(=O)/C=C/c1cc(F)ccc1S(=O)(=O)Nc1ccccc1,-7%,7%,·,·,·,·
Cc1ccccc1N1CCN(Cc2c[nH]c3ccccc23)CC1,?,10µM*,-26,?,?,-86*
CCC(=O)OCOc1ccc(/C=C2/CCC(CN(C)C)C2=O)cc1 (stereo unspecified),6.3µM*,-99%,-10,?,?,-87*
Cc1nc2n(c(=O)c1CCN1CCC(C(=O)c3ccc(F)cc3)CC1)CCS2,·,·,·,?,i,·
Cc1nccn1CC(=O)N/N=C/c1cc(Br)cs1,16%,24%,-6,-24%,i,-3
COc1cc2c(cc1OC)CN(CCC(C)c1ccc(Cl)cc1)CC2 (stereo unspecified),?,-24%,-14,-23%,i,-91*
O=C(N/N=C\c1ccccn1)c1ccccc1O,?,3.2µM*,-9,-54%,i,?
CCn1c(=O)c2sccc2n2c(CCC(=O)NCc3ccc(Cl)cc3)nnc12,-18%,6%,-18,3%,i,·
COc1ccc(N(C)C(=O)c2cc3c(Cl)nc4ccccc4c3s2)cc1,0%,-4%,66*,-14%,i,15
O=C1/C(=C\c2cc(Cl)c(O)c(Cl)c2)SC(=S)N1Cc1ccccc1,238%,11µM*,22,?,i,-24
CCC[N+](C)(C)c1ccc(/C=C/c2ccncc2)cc1,44%,-33%,·,·,·,·
CN1CCN(c2cc(-c3cc(O)c4ncccc4c3)ccn2)CC1,?,-48%,·,10µM*,?,·
CC(C)CC(=O)NC(Nc1ccc([N+](=O)[O-])cc1)C(Cl)(Cl)Cl (stereo unspecified),16µM*,-48%,-1,-6%,i,-11
Cc1ccc(C)c(S(=O)(=O)Nc2ccc(C(=O)NCC(c3ccco3)N3CCCCC3)cc2)c1 (stereo unspecified),?,6%,-28,-5%,i,-19
Cc1ccc2c(c1)C/C(=C/c1ccc(N(C)C)cc1)C2=O,15%,-21%,·,·,·,·
COc1ccccc1/C=C/CN1CCC(Oc2ccc(C(=O)N3CCCCC3)cc2)CC1,0%,-48%,-50,-7%,?,-105*
N/C(Cc1cccc2ccccc12)=N\OC(=O)c1cccs1,-7%,13%,-3,3%,i,-76*
SMILES,TGFb SMAD3 inh,HepG2 viability,D3 ag,ATXN2 expr inh,S2 tox,DRD3 antagonist
COC(=O)c1ccccc1NS(=O)(=O)c1cc2c(cc1C)N(C)CCO2,17%,5%,-21,·,·,·
Nc1[nH]c(C(=O)c2ccccc2)c(-c2ccc(Cl)cc2)c1C(=O)NCc1ccco1,·,·,-15,9%,i,-5
O=C(NCCc1ccccc1)c1nccc2ccccc12,-7%,-14%,-5,30%,i,11
Cn1c(O)c(C2=c3ccccc3=NC2=O)sc1=Nc1ccc(Cl)cc1,1%,-2%,-1,-16%,?,-63*
O=C(Nc1cccnc1Cl)c1ccc2c(Cl)c3c(nc2c1)CCC3,-24%,1%,-1,109%[11.3 µM],i,3
Nc1cccc2nsnc12,11%,27%,-4,-8%,i,-5
Cn1c(=O)c2c(nc(N3CCNCC3)n2Cc2cccc3ccccc23)n(C)c1=O,0%,-15%,-9,-25%,i,-69*
CC1=C(C(=O)N2CCCCCC2)CC(CC(=O)NCC2CCCCC2)C(=O)N1Cc1ccc(F)cc1 (stereo unspecified),·,·,-8,4%,?,-64*
CCOC(=O)N1CCc2c(sc3c2C(=O)NC(c2cc(OC)c(OC)c(OC)c2)N3)C1 (stereo unspecified),1%,-52%,4,·,·,·
Cc1ccc(NC(=O)Cn2c(=O)n(Cc3ccco3)c(=O)c3ccccc32)cc1,-13%,5%,7,-5%,i,·
CCN1CCCC1CNCc1cc2ccc(SC)cc2nc1-c1cc(OC)ccc1OC (stereo unspecified),·,·,·,·,i,·
Cc1cc(C)c(C#N)c(SCC(=O)Nc2ccc(S(=O)(=O)Nc3onc(C)c3C)cc2)n1,-15%,-38%,4,-2%,i,-54*
Cc1onc(-c2c(Cl)cccc2Cl)c1/C(N)=N/OC(=O)C(C)(C)C,?,-4%,36*,-10%,i,-12
Cc1cc2c(cc1S(=O)(=O)N(C)CC(=O)Nc1ccc(C#N)cc1)OCC(=O)N2,?,-22%,9,-12%,?,·
CC(CN1CCCCC1)OC(=O)Cc1ccc(Cl)cc1 (stereo unspecified),3%,1%,3,6%,i,-58*
Cc1c(C(=O)NCCc2ccc(Cl)cc2)sc2nc3n(c(=O)c12)CCCC3,·,-27%,-11,·,·,·
